Results reported in PubChem BioAssay AID1159580 (chemical genetic matrix, 2015).
Values joined by “and” are separate entries in the source; they are usually repeats but may differ in a detail not shown here. Equal values may be shown once. In all, about 5,500 compounds went through this assay and about 2,000 (36%) were called active. Another 18% or so got no clear call; they are omitted. Rule as the data show it: active = normalized growth mostly below about 0.91 (no sharp cut-off); inconclusive = no clear call, values can overlap the other calls; inactive = mostly above about 0.92. The list shows a part of the results.

Assay: chemical genetic growth profiling, strain panel (AID 1159580);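 also: tested at 20 µM; growth read once vehicle control cultures reached saturation at 30 °C; 1 = growth at the plate median or of vehicle wells; lower values mean less growth of the strain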
Details: S. cerevisiae deletion strains, growth OD

Measured: normalized growth

CCCCN(CCCC)CCCOC(=O)c1ccc(N)cc1
inactive: locus YAL013W, strain DEP1, stronger effect = lower value 1 | locus YAL021C, strain ccr4, stronger effect = lower value 0.992 | locus YAL026C, strain drs2, stronger effect = lower value 0.991 | locus YAL030W, strain snc1, stronger effect = lower value 0.996 | locus YBL061C, strain skt5, stronger effect = lower value 0.986 | locus YBR009C, strain hhf1, stronger effect = lower value 0.998 | locus YBR021W, strain FUR4, stronger effect = lower value 1.07 | locus YBR023C, strain chs3, stronger effect = lower value 0.99 | locus YBR171W, strain sec66, stronger effect = lower value 0.986 | locus YBR229C, strain ROT2, stronger effect = lower value 0.998 | locus YBR231C, strain swc5, stronger effect = lower value 1 | locus YBR279W, strain paf1, stronger effect = lower value 0.994 | locus YCL011C, strain gbp2, stronger effect = lower value 0.985 | locus YCL016C, strain dcc1, stronger effect = lower value 0.99 | locus YCL029C, strain bik1, stronger effect = lower value 0.982 | locus YCL061C, strain MRC1, stronger effect = lower value 0.987 | locus YCL069W, strain vba3, stronger effect = lower value 0.991 | locus YCR088W, strain abp1, stronger effect = lower value 0.985 | locus YDL005C, strain med2, stronger effect = lower value 0.994 | locus YDL035C, strain GPR1, stronger effect = lower value 0.998 | locus YDL040C, strain nat1, stronger effect = lower value 0.99 | locus YDL074C, strain BRE1, stronger effect = lower value 0.977 | locus YDL101C, strain DUN1, stronger effect = lower value 0.979 | locus YDL134C, strain PPH21, stronger effect = lower value 1 | locus YDL185W, strain tfp1, stronger effect = lower value 0.968 | locus YDL192W, strain arf1, stronger effect = lower value 0.994 | locus YDR001C, strain nth1, stronger effect = lower value 0.992 | locus YDR069C, strain doa4, stronger effect = lower value 0.99 | locus YDR101C, strain arx1, stronger effect = lower value 0.986 | locus YDR137W, strain rgp1, stronger effect = lower value 0.879 | locus YDR150W, strain NUM1, stronger effect = lower value 0.995 | locus YDR159W, strain sac3, stronger effect = lower value 0.989 | locus YDR162C, strain NBP2, stronger effect = lower value 0.984 | locus YDR195W, strain ref2 0.99 | locus YDR297W, strain sur2, stronger effect = lower value 0.993 | locus YDR318W, strain mcm21, stronger effect = lower value 0.992 | locus YDR334W, strain swr1, stronger effect = lower value 0.983 | locus YDR335W, strain msn5, stronger effect = lower value 0.989 | locus YDR388W, stronger effect = lower value 0.989 | locus YDR392W, strain spt3, stronger effect = lower value 0.983 | locus YDR502C, strain sam2, stronger effect = lower value 1.01 | locus YEL003W, strain gim4, stronger effect = lower value 0.986 | locus YEL037C, strain rad23, stronger effect = lower value 0.991 | locus YEL061C, strain CIN8 (second series), stronger effect = lower value 0.981 | locus YEL061C, strain CIN8, stronger effect = lower value 0.998 | locus YER015W, strain faa2, stronger effect = lower value 0.991 | locus YER016W, strain bim1, stronger effect = lower value 0.991 | locus YER110C, stronger effect = lower value 0.989 | locus YER111C, strain swi4, stronger effect = lower value 1 | locus YER155C, strain BEM2 (second series), stronger effect = lower value 0.984 | locus YER155C, strain BEM2, stronger effect = lower value 1 | locus YER167W, strain BCK2, stronger effect = lower value 0.995 | locus YFR010W, strain ubp6, stronger effect = lower value 0.99 | locus YGL078C, strain dbp3, stronger effect = lower value 0.992 | locus YGL086W, strain mad1, stronger effect = lower value 0.994 | locus YGL167C, strain pmr1, stronger effect = lower value 0.991 | locus YGL173C, strain kem1, stronger effect = lower value 0.983 | locus YGL227W, strain vid30, stronger effect = lower value 0.983 | locus YGL240W, strain doc1, stronger effect = lower value 1 | locus YGL248W, strain PDE1, stronger effect = lower value 1 | locus YGL253W, strain hxk2, stronger effect = lower value 0.991 | locus YGR078C, strain PAC10, stronger effect = lower value 0.97 | locus YGR135W, strain pre9, stronger effect = lower value 0.994 | locus YGR229C, strain SMI1, stronger effect = lower value 0.961 | locus YGR252W, strain gcn5, stronger effect = lower value 1.16 | locus YHR013C, strain ard1, stronger effect = lower value 0.961 | locus YHR027C, strain rpn1, stronger effect = lower value 0.991 | locus YHR030C, strain SLT2, stronger effect = lower value 0.965 | locus YHR079C, strain IRE1 (second series), stronger effect = lower value 0.977 | locus YHR079C, strain IRE1, stronger effect = lower value 0.973 | locus YHR094C, strain hxt1, stronger effect = lower value 0.985 | locus YHR129C, strain ARP1, stronger effect = lower value 0.989 | locus YHR142W, strain chs7, stronger effect = lower value 0.992 | locus YHR200W, strain rpn10, stronger effect = lower value 0.996 | locus YIL066C, strain RNR3, stronger effect = lower value 0.991 | locus YIL073C, strain SPO22, stronger effect = lower value 0.937 | locus YIL125W, strain kgd1, stronger effect = lower value 0.987 | locus YIR030C, strain dcg1, stronger effect = lower value 0.997 | locus YJL092W, strain hpr5, stronger effect = lower value 0.986 | locus YJL095W, strain BCK1 (second series), stronger effect = lower value 0.993 | locus YJL095W, strain BCK1, stronger effect = lower value 0.967 and 0.982 | locus YJL115W, strain asf1, stronger effect = lower value 0.993 | locus YJL129C, strain trk1, stronger effect = lower value 1 | locus YJL134W, strain LCB3, stronger effect = lower value 0.993 | locus YJL154C, strain vps35, stronger effect = lower value 0.987 | locus YJL164C, strain tpk1, stronger effect = lower value 0.964 | locus YJL166W, strain qcr8, stronger effect = lower value 0.996 | locus YJL168C, strain set2, stronger effect = lower value 0.988 | locus YJL187C, strain SWE1 (second series), stronger effect = lower value 0.962 | locus YJL187C, strain SWE1, stronger effect = lower value 0.992 | locus YJR043C, strain POL32, stronger effect = lower value 0.993 | locus YJR066W, strain TOR1, stronger effect = lower value 0.95
